# Target: Torsin-1A-interacting protein 2 (Homo sapiens) (UniProt Q8NFQ8)
# Test: LULL1 binders on small-molecule microarray, primary screen, cell lysate, human LULL1 lysate, 635/667 nm fluorescence (AID 1092);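 further: score merges per-feature 667 nm fluorescence with signal-to-noise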
# Settings: hLULL1 lysate binding, 635 nm fluorescence, higher = more signal
# Sequence of Torsin-1A-interacting protein 2 (Homo sapiens) (Q8NFQ8 whole entry, looked up): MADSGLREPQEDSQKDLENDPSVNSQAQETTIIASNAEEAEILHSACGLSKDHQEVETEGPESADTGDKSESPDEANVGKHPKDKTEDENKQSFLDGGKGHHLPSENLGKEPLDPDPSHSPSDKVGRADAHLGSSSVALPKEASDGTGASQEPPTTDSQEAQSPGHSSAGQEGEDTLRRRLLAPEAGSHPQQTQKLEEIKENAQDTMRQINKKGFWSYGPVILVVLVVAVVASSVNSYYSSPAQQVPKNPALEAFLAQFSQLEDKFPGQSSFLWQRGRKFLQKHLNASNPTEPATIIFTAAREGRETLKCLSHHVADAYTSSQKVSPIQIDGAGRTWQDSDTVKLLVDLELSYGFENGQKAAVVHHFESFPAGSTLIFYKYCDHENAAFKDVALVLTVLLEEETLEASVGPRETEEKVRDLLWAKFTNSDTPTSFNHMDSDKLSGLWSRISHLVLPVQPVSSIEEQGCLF
row,Structure (SMILES),composite z-score
1,COC(=O)c1c(CC[C@@H](CO)NC(=O)NCCc2c[nH]c3ccccc23)oc(C(=O)Cc2ccccc2)c1C(=O)OC,1.53
2,CC(C)[Si](C#CCCCC#N)(Oc1ccccc1Br)C(C)C,0.86
3,COc1cc(CO)cc(I)c1O[C@H]1C=C(C(=O)NCCO)C[C@@H](N(C(=O)c2cc3ccccc3oc2=O)C2CCCCCC2)[C@@H]1O,-0.188
4,C=CCC(OC(C)=O)[C@@H]1[C@@H](N(Cc2ccc(-c3cccc(C(F)(F)F)c3)o2)C(=O)c2cccc3ccccc23)c2cc(OCCCO)ccc2N1C(=O)Cc1ccc2ccccc2c1 (stereo partly specified),0.878
5,CC(c1ccccc1)C(O)C1C=CC2C(=O)N(C)C(=O)C2N1NC(=O)OC(C)(C)C (stereo unspecified),3.43
6,COc1ccc(CCNC(=O)[C@@]2(C)c3ccccc3C(=O)N(c3ccc(C)cn3)[C@H]2c2ccc(CO)cc2)cc1,-0.04
7,C#CCNCc1ccccc1,-0.0541
8,CC[C@@H]1C=C(C(=O)O)[C@H](c2ccc(C)cc2)N1S(=O)(=O)c1ccc(C)cc1,2.9
9,COCCCNC(=O)[C@@H]1c2ccccc2C(=O)N(Cc2ccccc2OC)[C@H]1c1ccc(CO)cc1,2.56
10,C=CCOC(=O)[C@H]1[C@@H]2C(=O)O[C@@H](c3ccccc3)[C@@H](c3ccccc3)N2[C@@H](c2ccc(OCCOC(=O)[C@@H]3C[C@@H]4C(=O)N5CCC[C@H]5C(=O)N4[C@@H]3c3cccc(OCCO)c3)cc2)[C@]12C(=O)Nc1ccc(I)cc12,2.09
11,CC(=O)NCCCC[C@@H]1NC(=O)[C@H]2C[C@@H](C(=O)O)[C@@H](c3ccc(O)cc3)N2C1=O,2.84
12,CCCC=C(CCC)[C@@H](NS(=O)(=O)c1ccc(Cl)cc1)c1ccc(C(=O)OC)cc1,0.735
13,[N-]=[N+]=NCc1ccccc1[C@@H]1OC(c2ccc(OCCCO)cc2)=N[C@]1(CCS(=O)(=O)c1ccccc1)C(=O)N1CCCCC1,2.94
14,C=CCC(OC(C)=O)[C@@H]1[C@@H](N(Cc2ccc(-c3ccccc3)cc2)C(=O)Cc2ccc(F)cc2)c2cc(OCCCO)ccc2N1C(=O)c1ccc2ccccc2c1 (stereo partly specified),0.437
15,CCCCCCCCCCC(O)C1C=CC2C(=O)NC(=O)C2N1Nc1ccc(Cl)cc1Cl (stereo unspecified),1.8
16,COc1ccc([Si](C)(C)[C@@H]2[C@@H](CCn3cc(CCO)nn3)O[C@]3(C(=O)N(Cc4cccc(N5C(=O)c6cccc7cccc5c67)c4)c4ccccc43)[C@H]2C)cc1,1.76
17,COCCCNC(=O)[C@@]1(CCS(=O)(=O)c2ccccc2)N=C(c2ccc(OCCCO)cc2)O[C@H]1c1ccccc1N=[N+]=[N-],3.47
18,O[C@@H](Cc1ccccc1)[C@@H](/C=C/C1CC1)NCc1cccc(Cl)c1,-0.44

row,Structure (SMILES),composite z-score
1,CCC(CC)C(O)C1C=CC2C(=O)N(c3ccccc3)C(=O)C2N1Nc1ccccc1 (stereo unspecified),3.53
2,COC(=O)[C@@]1(Cc2ccccc2)[C@H]2c3cc(C(=O)N4CCCC4)n(Cc4ccc(O)c(OC)c4)c3C[C@H]2CN1C(=O)c1ccccc1,3.43
3,COCCCNC(=O)[C@@]1(Cc2ccccc2CN=[N+]=[N-])N=C(c2ccc(OCCCO)cc2)O[C@H]1c1ccccc1CN=[N+]=[N-],3.34
4,COc1ccc(-c2cc3c(c(Cc4ccccc4)n2)[Si](C(C)C)(C(C)C)OC3)cn1,-0.655
5,CC(C)(C)OC(=O)CC[C@]1(C(=O)NCCN2CCOCC2)COC(c2ccc(OCCCO)cc2)=N1,3.4
6,CC(C)[Si](C#CCCCC#N)(O[C@H](c1ccccc1)c1cn(Cc2cccc(Cl)c2)nn1)C(C)C,1.42
7,COc1ccc(C(=O)Nc2ccc(CN3C(=O)[C@]4(O[C@H](CC(=O)N5CCC[C@H]5CO)[C@@H]([Si](C)(C)c5ccc(OC)cc5)[C@@H]4C)c4ccccc43)cc2)cc1,2.57
8,CC(C)(C)OC(=O)CC[C@@]1(C(=O)N2CCCCC2)N=C(c2ccc(OCCCO)cc2)O[C@@H]1c1ccccc1,3.52
9,O=C1NC(=O)C2C1C=CC(C(O)C1CC=CCC1)N2Nc1ccccn1 (stereo unspecified),0.861
10,[N-]=[N+]=Nc1ccccc1C[C@]1(C(=O)N2CCCCC2)COC(c2ccc(OCCCO)cc2)=N1,3.18
11,COc1ccc([Si](C)(C)[C@@H]2[C@@H](CC(=O)N3Cc4ccccc4C[C@H]3CO)O[C@]3(C(=O)N(Cc4cccc(N5CCC5=O)c4)c4ccccc43)[C@H]2C)cc1,1.95
12,O=C1C[C@@](C(=O)NCc2ccccc2)(c2ccc([N+](=O)[O-])cc2)[C@@H](c2ccc(CO)cc2)N1CC12CC3CC(CC(C3)C1)C2,2.39
13,CC=CC(O)C1C=CC2C(=O)N(C)C(=O)C2N1N(c1ccccc1)c1ccccc1 (stereo unspecified),-0.472
14,C=C(CCCC)C(=O)CC[C@H](OC(=O)c1cccnc1)c1ccc(OCCO)cc1,0.434
15,CCOC(=O)C1=CCC(c2ccc(F)cc2)N(S(=O)(=O)c2ccc(C)cc2)C1 (stereo unspecified),0.799
16,O=C1OCCC=C[C@H]2OC34C=CCN(Cn5nnc6ccccc65)C(=O)[C@H]3N(CCO)C(=O)[C@@H]4C12 (stereo partly specified),-0.316
17,CC(c1ccccc1)C(O)C1C=CC2C(=O)N(c3ccccc3)C(=O)C2N1Nc1ccccc1 (stereo unspecified),3.62
18,NCCCCCNC(=O)[C@H]1C[C@H]2C(=O)N3CCC[C@H]3C(=O)N2[C@H]1c1ccc(O)cc1,2.58
